From PubChem BioAssay (NCATS)
Inconclusive results are not listed. Where a call stands in place of a potency, no number is given. Activity calls are given as the source filed them. Calls follow the shape of the dose curve; as a rule, active = well fitted inhibition curve with a large enough effect; inconclusive = small, poorly fitted or top-dose-only effect; inactive = no such curve, though single readings can be large or run the other way.

Legend:
[1] = system: Zika virus NS2B-NS3 protease (unlinked complex); assay: Primary screen GU Rhodamine qHTS for Zika virus inhibitors: Unlinked NS2B-NS3 protease assay (AID 1347159); also: nearly all actives have a fitted effect of over 60% in size
Procedure, shortened: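 Unlinked NS2B/NS3, 25 nM; Rhod110 peptide, 1.5 microM; compounds, up to 114 microM. Reaction run 15 min at RT in 10 mM Tris-HCl pH 8.0, 0.01% Tween 20; kinetic fluorescence change fitted with a 4-parameter Hill model.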

[2] = system: Zika virus NS2B-NS3 protease (linked construct); assay: Primary screen NINDS Rhodamine qHTS for Zika virus inhibitors (AID 1347160); also: nearly all actives have a fitted effect of over 55% in size
Procedure, shortened: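 Single-chain NS2B-NS3 protease, 25 nM, pH 8.0; compounds preincubated 15 min. Activity: Rhodamine110 release from 1.5 microM substrate over 15 min, room temperature, data fitted to 4-parameter Hill.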
Potency is read from the fitted curve at half-maximal effect.

SMILES	Potency [1]	Potency [2]
C=CCc1ccc(OC(C)Cc2ccc(OC)c(OC)c2)c(OC)c1 (centres undefined)	inactive	inactive
O=C(NCc1ccc(OC(F)(F)F)cc1)C1c2c(F)cccc2C(=O)N1CCc1ccccn1 (centres undefined)	inactive	inactive
Cc1ccc(N2CCN(CCC3NC(=O)c4ccccc43)CC2)cc1C (centres undefined)	inactive	inactive
Cn1c(=O)c(F)c(Nc2ccc(I)cc2F)c2c(=O)n(CC(O)CO)cnc21 (centres undefined)	inactive	inactive
C=CS(=O)(=O)NC1CCN(C(=O)CNc2cc(I)c(Cl)cc2OC)CC1	inactive	inactive
CN(C)C(=O)C(=O)c1cn(C)c2cc(Cl)c(C(=O)N3CCC(Cc4ccc(F)cc4)CC3)cc12	inactive	inactive
Cc1ccccc1C(C(=O)NC1CCCCC1)N(C(=O)Cn1cnc2ccccc21)c1cccc(F)c1 (centres undefined)	inactive	inactive
O=S(=O)(N[C@H]1CCCC[C@@H]1N1CCOCC1)c1ccc(Cl)cc1	inactive	inactive
Cn1cc(-c2ccc(S(=O)(=O)n3ccc(/C=C/C(=O)Nc4ccccc4N)c3)cc2)cn1	inactive	inactive
O=C(NC[C@H]1CN(c2ccc(N3CCOCC3=O)cc2)C(=O)O1)c1ccc(Cl)s1	inactive	inactive
COc1ccc(CCCN2CCC(COC(c3ccccc3)c3ccccc3)CC2)cc1	inactive	inactive
COCc1c(Cl)ccc2c1CC[C@H]2c1ncc[nH]1	inactive	inactive
COc1c2c(nc3occc13)C(CC=C(C)C)(OC)C(O)CC2 (centres undefined)	inactive	inactive
CC(=O)C=C=C1C(C)(C)CC(O)CC1(C)O[C@@H]1O[C@H](CO[C@H]2OC[C@](O)(CO)[C@H]2O)[C@@H](O)[C@H](O)[C@H]1O (some centres undefined)	20 µM (active)	11.2 µM (active)
COc1ccc([C@H](Cc2ccncc2)c2ccccc2)cc1OC1CCCC1	inactive	inactive
COc1ccc2[nH]c(=O)c3c(c2c1)OC(C)(C)C=C3	inactive	inactive
CCC(=C(c1ccc(OCCN2CCCC2)cc1)c1ccc(OCCN2CCCC2)cc1)c1ccccc1	inactive	inactive
CCOc1cn(-c2ccc(F)cc2C)nc1C(=O)Nc1ccc(Oc2ccnc3cc(OC)c(OC)cc23)c(F)c1	inactive	inactive
COCCNCc1ccc(-c2cc3nccc(Oc4ccc(NC(=O)C5(C(=O)Nc6ccc(F)cc6)CC5)cc4F)c3s2)nc1	inactive	inactive

SMILES	Potency [1]	Potency [2]
COc1cc(O)cc(OC2OC(CO)C(O)C(O)C2O)c1 (centres undefined)	inactive	inactive
CC1(C)CC[C@]2(C(=O)O)CC[C@]3(C)C(=CCC4[C@@]5(C)C[C@@H](O)[C@H](O)C(CO)(CO)C5CC[C@]43C)C2[C@@H]1O (some centres undefined)	inactive	inactive
C=C1CC[C@@H]2[C@](C)(CO)[C@H](O)CC[C@@]2(C)[C@@H]1CC(O)C1=CCOC1=O (some centres undefined)	inactive	inactive
CCN1CCC[C@@H]1CNC(=O)c1ccc2c(c1)NC(=O)c1cccc(C)c1S2	inactive	inactive
COc1ccc(C#Cc2ccc(C(=O)N3CCC[C@@H](O)C3)c(F)c2)cc1	inactive	inactive
O=c1[nH]c([C@@H]2CCCN2)nc2c1oc1ccc(Cl)cc12	inactive	inactive
COc1ccccc1N1CCN(CC[C@@](C)(C(=O)C2CCCCC2)c2ccccc2)CC1	inactive	inactive
CC1(C)OC[C@H](NC(=O)Nc2ccc(Br)cc2Br)[C@H](c2ccccc2)O1	inactive	inactive
CCn1c(=O)c(-c2ccc(Cl)cc2Cl)cc2cnc(Nc3ccc(N4CCNCC4)c(F)c3)nc21	inactive	inactive
C[C@H]1[C@H](/C=C/c2ccc(-c3ccccc3C#N)cn2)[C@@H]2[C@@H](C)OC(=O)[C@@H]2C[C@@H]1C	inactive	inactive
O=C(CN1C2=NCCN2c2ccccc21)c1ccc(-c2ccccc2)cc1	inactive	inactive
OC(c1ccc(-c2ccc(CN3CCN(Cc4ccncc4)CC3)cc2)c(F)c1)(C(F)(F)F)C(F)(F)F	inactive	inactive
CC1(C)Oc2ncnc(N)c2N=C1c1ccc(C23CCC(CC(=O)O)(CC2)CC3)cc1	50.1 µM (active)	inactive
O=C(NCCCc1ccccc1)C1CCC(CNS(=O)(=O)c2cccc3nsnc23)CC1 (centres undefined)	inactive	inactive
CN(C)CCN(Cc1ccccc1)C(=O)c1cc(-c2ccc(F)cc2)n2nc(C(C)(C)C)cc2n1	inactive	inactive
CC[C@@H]1C[C@]1(NC(=O)[C@@H]1C[C@@H]2CN1C(=O)[C@H](C(C)(C)C)NC(=O)OCC(C)(C)CCCCc1cccc3c1CN(C3)C(=O)O2)C(=O)NS(=O)(=O)C1CC1	28.2 µM (active)	22.4 µM (active)
Cc1csc(N(C(=O)CSc2ccc(-c3ccccc3)nn2)C2CC2)n1	inactive	inactive
CN1CCC(NC(=O)c2cc(-c3c(O)cc(O)cc3Oc3ccc([N+](=O)[O-])cc3)on2)CC1	inactive	inactive
